Growth data for nine compounds are collected here from PubChem BioAssay (NCI).

About 83,000 compounds went through this panel and 20% of them were active in at least one assay; those are over-represented in the sample as a whole.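 The test compound was applied at a single concentration to cells in 96-well plates for 48 hours, and percent growth was recorded.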 A number with no mark means an inactive call. Activity calls are given as the source filed them. How the source made its calls: active means growth percent below 10; inactive means the rest.

Common to all, as to assay: NCI-60 one-dose screen, 48 h (100 = growth as untreated, 0 = no growth, -100 = all killed)
One assay has as its system SK-MEL-2 melanoma. To be noted: 10 µM unless noted.
In another assay the test system is EKVX NSCLC. The conditions noted are these: 10 µM unless noted.
For a further assay, the system named is SN12C renal. The conditions noted are these: 10 µM unless noted.
In a further assay the test system is UO-31 renal. To be noted: 10 µM unless noted.
The next assay deals with TK-10 renal. To be noted: 10 µM unless noted.
In a further assay the test system is ACHN renal. The conditions noted are these: 10 µM unless noted.
Another assay concerns A498 renal. To be noted: 10 µM unless noted.
A further assay has as its system MOLT-4 leukemia. To be noted: 10 µM unless noted.
The next assay has as its system SR leukemia. To be noted: 10 µM unless noted.
The subject of another assay is RPMI-8226 leukemia. The conditions noted are these: 10 µM unless noted.
In the next assay the test system is OVCAR-8 ovarian. The conditions noted are these: 10 µM unless noted.
The next assay concerns OVCAR-5 ovarian. The conditions noted are these: 10 µM unless noted.
Another assay concerns OVCAR-4 ovarian. The conditions noted are these: 10 µM unless noted.
The next assay concerns SK-OV-3 ovarian. To be noted: 10 µM unless noted.
A further assay deals with IGROV1 ovarian. To be noted: 10 µM unless noted.
For the next assay, the system named is OVCAR-3 ovarian. The conditions noted are these: 10 µM unless noted.
The subject of a further assay is NCI/ADR-RES ovarian. The conditions noted are these: 10 µM unless noted.
A further assay relates to CCRF-CEM leukemia. To be noted: 10 µM unless noted.
In the next assay the test system is HS 578T breast. To be noted: 10 µM.

On to `Fc1ccc2nc(-c3ccc(-c4noc(-c5ccc(Cl)cc5)n4)cc3)[nH]c2c1`, for which the growth is 105% in the assay on SK-MEL-2 melanoma; 107% in the assay with EKVX NSCLC; 110% with SN12C renal; 83.9% with UO-31 renal; 115% in the assay on TK-10 renal; 110% with ACHN renal. The growth with A498 renal was 81%; in the assay with MOLT-4 leukemia, 89.8%; with SR leukemia, 95.6%; with RPMI-8226 leukemia, 106%; in the assay with OVCAR-8 ovarian, 108%; with OVCAR-5 ovarian, 113%. Also, the growth is 114% in the assay on OVCAR-4 ovarian; 113% with SK-OV-3 ovarian; 115% in the assay on IGROV1 ovarian; 105% in the assay with OVCAR-3 ovarian; 100% with NCI/ADR-RES ovarian.
With `C=CCn1c(SCC(=O)Nc2ccc(C(=O)/C=C/c3ccccc3)cc2)nnc1-c1ccc(OC)c(OC)c1`, the growth was 85.2% in the assay with SK-MEL-2 melanoma; 80.7% in the assay on EKVX NSCLC; 74.7% with SN12C renal; 55.7% with UO-31 renal; 87.6% with TK-10 renal; 86.8% in the assay on ACHN renal. In addition, the growth in the assay with A498 renal was 75%; in the assay with CCRF-CEM leukemia it was 83.7%; in the assay with MOLT-4 leukemia, 58.2%; in the assay on RPMI-8226 leukemia it was 2.52% (active); in the assay on OVCAR-8 ovarian, 78.5%; in the assay on OVCAR-5 ovarian, 108%. Besides, the growth in the assay with OVCAR-4 ovarian was 72.5%; in the assay on IGROV1 ovarian it was 81.6%; in the assay with OVCAR-3 ovarian, 78.1%; in the assay with HS 578T breast, 96.4%; in the assay with NCI/ADR-RES ovarian, 80.1%.
`COc1cc(/C=C/C(=O)c2ccc(NC(=O)CSc3nnc(-c4ccc(Cl)cc4)n3-c3ccccc3)cc2)cc(OC)c1OC`: the growth with SK-MEL-2 melanoma was 81.1%; in the assay on EKVX NSCLC it was 75.1%; in the assay with SN12C renal, 74.5%; with UO-31 renal, 75.6%; with TK-10 renal, 89.4%; with ACHN renal, 82.4%. The growth is 77.5% with A498 renal; 57.8% with CCRF-CEM leukemia; 40.8% in the assay on MOLT-4 leukemia; 9.23% (active) with RPMI-8226 leukemia; 62.3% in the assay with OVCAR-8 ovarian; 128% with OVCAR-5 ovarian. Besides, the growth with OVCAR-4 ovarian is 57.2%; in the assay with SK-OV-3 ovarian, 86.6%; with IGROV1 ovarian, 74.7%; in the assay with OVCAR-3 ovarian it was 73.4%; with HS 578T breast, 92.9%; with NCI/ADR-RES ovarian, 87.9%.
Consider `C=CCn1c(SCC(=O)Nc2ccc(/C(C)=N\O)cc2)nnc1-c1cc(-c2ccccc2)nc2ccccc12`, for which the growth in the assay on SK-MEL-2 melanoma was 72.1%; in the assay on EKVX NSCLC, 55%; in the assay on SN12C renal, 69.3%; in the assay on UO-31 renal it was 40.6%; in the assay on TK-10 renal, 74.5%; with ACHN renal, 38.4%. Further, the growth with A498 renal was 65.1%; in the assay on CCRF-CEM leukemia, 18.2%; in the assay with MOLT-4 leukemia, 3.61% (active); in the assay with RPMI-8226 leukemia it was 47.1%; in the assay with OVCAR-8 ovarian, 53.5%; in the assay with OVCAR-5 ovarian it was 85.8%. Besides, the growth in the assay with OVCAR-4 ovarian was 75%; in the assay with SK-OV-3 ovarian, 79.6%; with IGROV1 ovarian it was 0.364% (active); in the assay on OVCAR-3 ovarian, 58.3%; with HS 578T breast it was 85.8%; in the assay on NCI/ADR-RES ovarian, 52.8%.
In the case of `COc1ccc(/C=C/C(=O)c2ccc(NC(=O)CSc3nnc(-c4ccc(OC)cc4)n3-c3ccccc3)cc2)cc1`, the growth with SK-MEL-2 melanoma is 95.5%; with EKVX NSCLC, 95.5%; in the assay on SN12C renal, 96.5%; in the assay on UO-31 renal it was 79.3%; in the assay on TK-10 renal, 109%; with ACHN renal, 106%. The growth is 109% with A498 renal; 95% in the assay with CCRF-CEM leukemia; 88% in the assay on MOLT-4 leukemia; 77.5% in the assay with RPMI-8226 leukemia; 92.2% with OVCAR-8 ovarian; 108% with OVCAR-5 ovarian. Further, the growth is 100% with OVCAR-4 ovarian; 100% in the assay with SK-OV-3 ovarian; 111% with IGROV1 ovarian; 103% in the assay with OVCAR-3 ovarian; 91.2% in the assay with HS 578T breast; 102% with NCI/ADR-RES ovarian.
Turning to `O=C(Nc1ccc(Cl)c(C(F)(F)F)c1)c1ccc(Nc2ccc(Cl)nn2)cc1`, the growth with SK-MEL-2 melanoma is 83.3%; in the assay on EKVX NSCLC, 55.7%; in the assay with SN12C renal it was 78.9%; in the assay on UO-31 renal, 0.31% (active); in the assay on TK-10 renal, 68.1%; in the assay on ACHN renal, 52.4%. For the same compound, the growth in the assay on A498 renal is 51.6%; in the assay with CCRF-CEM leukemia, 44.8%; with MOLT-4 leukemia, 43.7%; in the assay with RPMI-8226 leukemia, 38.3%; with OVCAR-8 ovarian, 55.2%; in the assay with OVCAR-5 ovarian it was 76.7%. For the same compound, the growth in the assay with OVCAR-4 ovarian was 42.2%; with SK-OV-3 ovarian, 85.3%; with IGROV1 ovarian, 87.6%; in the assay with OVCAR-3 ovarian it was 66.8%; in the assay with HS 578T breast, 85.7%; in the assay on NCI/ADR-RES ovarian, 61.1%.
In the case of `CC(=O)c1cccc(Nc2ncnc3ccc(NC(=O)c4ccco4)cc23)c1`, the growth in the assay with SK-MEL-2 melanoma is 98.1%; in the assay with EKVX NSCLC, 84.8%; in the assay with SN12C renal, 87.4%; in the assay on UO-31 renal, 64.8%; with TK-10 renal, 99.6%; in the assay with ACHN renal, 87.1%. In addition, the growth is 82.4% in the assay on A498 renal; 96.5% in the assay with CCRF-CEM leukemia; 77.5% in the assay on MOLT-4 leukemia; 90.2% in the assay on SR leukemia; 75% in the assay on RPMI-8226 leukemia; 92.1% in the assay on OVCAR-8 ovarian. In addition, the growth with OVCAR-5 ovarian is 90.4%; in the assay with OVCAR-4 ovarian it was 89%; with SK-OV-3 ovarian, 104%; in the assay with HS 578T breast it was 102%; in the assay on NCI/ADR-RES ovarian, 92.7%.
For the compound `CN(CCO)c1ccc(N2Cc3ccccc3OC3=C2C(=O)c2c(O)ccc(O)c2C3=O)cn1`, the growth was -54.4% (active) with SK-MEL-2 melanoma; -38.5% (active) in the assay with EKVX NSCLC; -90.9% (active) with SN12C renal; -100% (active) in the assay with UO-31 renal; -98.5% (active) in the assay on TK-10 renal; -100% (active) in the assay on ACHN renal. Besides, the growth in the assay with A498 renal was -48.2% (active); in the assay on CCRF-CEM leukemia it was -12.2% (active); in the assay with MOLT-4 leukemia, -30.6% (active); in the assay on RPMI-8226 leukemia, -16.2% (active); with OVCAR-8 ovarian, 1.86% (active); in the assay with OVCAR-5 ovarian it was -59.8% (active). The growth in the assay on OVCAR-4 ovarian is -97.5% (active); in the assay on IGROV1 ovarian, -72.7% (active); in the assay with OVCAR-3 ovarian, -99.7% (active); in the assay with HS 578T breast, 28.4%; in the assay with NCI/ADR-RES ovarian it was -2.37% (active).
Take `Nc1cccc(S(=O)(=O)c2cccc(N)c2)c1`: the growth in the assay with SK-MEL-2 melanoma was 116%; in the assay on EKVX NSCLC, 105%; in the assay with SN12C renal, 112%; in the assay on UO-31 renal it was 95.8%; in the assay with TK-10 renal, 123%; with ACHN renal, 102%. Moreover, the growth in the assay on A498 renal was 108%; with CCRF-CEM leukemia it was 102%; with MOLT-4 leukemia it was 10.4%; in the assay with RPMI-8226 leukemia, 110%; in the assay with OVCAR-8 ovarian, 113%; in the assay on OVCAR-5 ovarian, 99.7%. For the same compound, the growth in the assay with OVCAR-4 ovarian was 102%; in the assay with SK-OV-3 ovarian it was 120%; in the assay with IGROV1 ovarian, 114%; in the assay with OVCAR-3 ovarian, 113%; with NCI/ADR-RES ovarian it was 115%.
